Measured values reported in PubChem BioAssay (EPA / NIEHS).
Calls of active or inactive are those of the source. How the source made its calls: active means hit-call score of the fitted dose curve at least 0.9, where 1 is the maximum; inactive means score below 0.9.

target: X-box-binding protein 1 (Homo sapiens) (UniProt P17861); assay: ATG_Xbp1_CIS: Attagene CIS-FACTORIAL HepG2 Assay for human X-box Binding Protein 1 (XBP1) (AID 2282972); conditions: HepG2 XBP1 cis-element reporter, Attagene multiplex; actives raise or lower the signal
Procedure: ATG_CIS is a cell-based, multiplexed-readout assay that uses HepG2, a human liver cell line, with measurements taken at 24 hours after chemical dosing in a 24-well plate.ATG_Xbp1_CIS is one of 52 assay component(s) measured or calculated from the ATG_CIS assay. It is designed to make measurements of mRNA induction, a form of inducible reporter, as detected with fluorescence intensity signals by Reverse transcription polymerase chain reaction (RT-PCR) and Capillary electrophoresis technology.Data from the assay component ATG_Xbp1_CIS was analyzed into 1 assay endpoint. This assay endpoint, ATG_Xbp1_CIS, was analyzed with bidirectional fitting relative to DMSO as the negative control and baseline of activity. Using a type of inducible reporter, measures of mRNA for gain or loss-of-signal activity can be used to understand the reporter gene at the transcription factor-level as they relate to the gene XBP1. Furthermore, this assay endpoint can be referred to as a primary readout, because this assay has produced multiple assay endpoints where this one serves a reporter gene function. To generalize the intended target to other relatable targets, this assay endpoint is annotated to the dna binding intended target family, where the subfamily is basic leucine zipper.
Human liver HepG2 cells are transiently transfected with multiple reporter transcription units (MRTUs) in 6-well plates using FuGene 6 reagent (Roche; 3 ml FuGene/1 mg DNA). The MRTU constructs are regulated by a cis-regulating element (promoter). […] A major difference between the CIS and TRANS system is that in CIS activities of endogenous TFs are measured, whereas the TRANS assay evaluates changes in activities of exogenous, chimeric NR-Gal4 proteins. […] At the end of 24 hour incubation, total RNA was isolated using TriZol reagent (Invitrogen). The isolated RNA is then reverse-transcribed using oligo(dT) primer and Mo-MLV reverse transcriptase (Invitrogen) with DNAse I (Ambion) treatment for 30 min. The one-tenth of the produced cDNA was amplified by PCR using Taq DNA polymerase (Invitrogen) and two reporter sequence-specific primers. The PCR products were fluorescently labeled by primer extension with 6-arboxyfluorescein (6-FAM) 5'-labeled reporter sequence-specific primer (2 min at 95 C, 20 s at 68 C and 10 min at 72 C) and these products were digested with 5U of HpaI (New England Biolabs) for 2h at 37 C. The fragments were purified using Qiaquick PCR columns (Qiagen), analyzed on an ABI 3130xL genetic analyzer (Applied Biosystems) with peak positions identified by using a set of X-rhodamine (ROX)-labeled MapMarker1000 molecular weight standards (BioVentures). The raw capillary electrophoresis data was processed using Attagraph software (Attagene).

X-box-binding protein 1 (Homo sapiens), sequence (P17861 whole entry, looked up): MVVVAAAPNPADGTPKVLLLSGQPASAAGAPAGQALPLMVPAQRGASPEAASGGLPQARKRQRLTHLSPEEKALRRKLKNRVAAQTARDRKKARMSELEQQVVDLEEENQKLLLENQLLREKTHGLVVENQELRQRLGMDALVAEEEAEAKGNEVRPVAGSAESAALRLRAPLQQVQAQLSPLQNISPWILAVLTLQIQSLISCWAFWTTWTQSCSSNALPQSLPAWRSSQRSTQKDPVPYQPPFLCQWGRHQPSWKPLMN

Row | Structure (SMILES) | outcome | AC50
1 | Cc1cc(C)c(C)cc1C | inactive | 
2 | CCOC(=O)c1ccccc1C(=C1C=C(Br)C(=O)C(Br)=C1)c1cc(Br)c(O)c(Br)c1 |  | 34.4 µM (active)
3 | Nc1ccc(N=Nc2ccccc2)c(N)n1 |  | 70.3 µM (active)
4 | NC(=O)OCC(COC(N)=O)c1ccccc1 | inactive | 
5 | Nc1cccc(C(F)(F)F)c1 | inactive | 
6 | C=C(C)CCO | inactive | 
7 | CCCCCCCCCCOC(C)=O | inactive | 
8 | CC(C)c1ccc2cc(C(C)C)ccc2c1 | inactive | 
9 | CCOC(=O)Cc1cccc2ccccc12 | inactive | 
10 | SCCc1cnccn1 | inactive | 
11 | O=C(O)C(c1ccc(Cl)cc1)c1ccc(Cl)cc1 | inactive | 
12 | CCc1c(C(=O)O)c(=O)cnn1-c1ccc(Cl)cc1 | inactive | 
13 | Cc1cc(C)c(C)c(C)c1 | inactive | 
14 | C=C[Si](C)(C)O[Si](C)(C)C=C | inactive | 
15 | O=C(/C=C/C=C/c1ccc2c(c1)OCO2)N1CCCCC1 | inactive | 
16 | O=C1C=CC(=O)O1 | inactive | 
17 | CC(C)(Oc1ccc(C2CC2(Cl)Cl)cc1)C(=O)O (stereo not given) | inactive | 
18 | O=c1n(CCO)c(=O)n(CCO)c(=O)n1CCO | inactive | 
19 | O=S1(=O)OC(c2ccc(O)cc2)(c2ccc(O)cc2)c2ccccc21 | inactive | 
20 | O=CN1CCCCC1 | inactive | 

Row | Structure (SMILES) | outcome | AC50
21 | C=CC(C)(C)C | inactive | 
22 | CCCC(C)CCC(C)=O (stereo not given) | inactive | 
23 | CC1OC1C1CCC2(C)OC2C1 (stereo not given) | inactive | 
24 | C=CC(=O)OCCOC1C2CCC1C1CC=CC12 (stereo not given) | inactive | 
25 | C=C(C)C(=O)OCC(C)C | inactive | 
26 | C=C1C2CCC(C2)C1(C)C (stereo not given) | inactive | 
27 | NC(=O)c1ccccc1O | inactive | 
28 | C=C(C)[C@H]1CC=C(C)CC1 | inactive | 
29 | CCCOCCOCCOCCO | inactive | 
30 | CC/C=C\C/C=C\C/C=C\CCCCCCCC(=O)O |  | 160 µM (active)
31 | CCCCCCCCCCCCCCCC[n+]1ccccc1 | inactive | 
32 | COCCOCCOCCOCCOC | inactive | 
33 | CCOc1ccc(N)c([N+](=O)[O-])c1 | inactive | 
34 | CCN(CC)c1ccc(C(=O)c2ccccc2C(=O)O)c(O)c1 | inactive | 
35 | O=C(OCC1CCC2OC2C1)C1CCC2OC2C1 (stereo not given) | inactive | 
36 | Cc1cc(C)c(C(=O)O)c(C)c1 | inactive | 
37 | CC(=O)OCc1ccco1 | inactive | 
38 | Cc1ccc(C(C)c2ccc(C)c(C)c2)cc1C | inactive | 
39 | O=c1cc[nH]c(=S)[nH]1 | inactive | 
40 | CC(C)=CC1CC(C)CCO1 (stereo not given) | inactive | 
